Data published in PubChem BioAssay (NCATS).
Records with an inconclusive call do not appear. A call without a number means that no potency is given here. Calls of active or inactive are those of the source. The call rests on the fitted dose curve; in most records, active means well fitted curve in the direction sought with a large enough effect; inconclusive means small, poorly fitted or top-dose-only effect, or another doubt; inactive means no such curve, though single readings can be large; an effect the other way counts as inactive or inconclusive.

What was measured:
[1] = S16 Schwann cell viability assay (CellTiter-Glo assay) (AID 624031);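 further: cellular ATP luminescence as a viability measure; nearly all actives have a fitted effect of over 70% in size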
Procedure, shortened: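 Native S16 Schwann cells (rat), serum-containing medium, overnight attachment then 24 h drug exposure at 37 °C/5% CO2. CellTiter-Glo ATP signal; normalized to cell-free and vehicle wells.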

[2] = S16 Schwann cell PMP22 intronic element firefly luciferase assay (AID 624032); further: nearly all actives have a fitted effect of over 30% in size; further: potency means the concentration at half of the fitted maximal effect
Procedure, shortened: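 Rat S16 Schwann cells stably carrying firefly luciferase driven by a PMP22 intronic element, in 10% FBS, treated 24 h at 37 C. ONE-Glo luminescence normalized to PTC124 control and DMSO (0%); curves classed by r2, magnitude and activity.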

[3] = tested on: 3D7; assay: qHTS profiling for inhibitors of Plasmodium falciparum proliferation (AID 504749); further: nearly all actives have a fitted effect of over 60% in size; further: potency means the concentration at half of the fitted maximal effect; settings: P. falciparum in erythrocytes, SYBR Green DNA, 72 h; series mostly up to 28.7 µM
Procedure, shortened: (§1)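 Each compound contacts P. falciparum-infected red blood cells for 72 h at 37 C; lysis buffer (Tris, EDTA, saponin, Triton X, SYBR Green I) is added and fluorescence measured next morning; values normalized to controls.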

[4] = tested on: AS120; assay: as above; settings: P. falciparum in erythrocytes, SYBR Green DNA, 72 h; series mostly up to 28.7 µM
Procedure, shortened: as §1

[5] = tested on: CP217; assay: as above; settings: P. falciparum in erythrocytes, SYBR Green DNA, 72 h; series mostly up to 28.7 µM
Procedure, shortened: as §1

[6] = tested on: CP237; assay: as above; settings: P. falciparum in erythrocytes, SYBR Green DNA, 72 h; series mostly up to 28.7 µM
Procedure, shortened: as §1

[7] = tested on: CP247; assay: as above; settings: P. falciparum in erythrocytes, SYBR Green DNA, 72 h; series mostly up to 28.7 µM
Procedure, shortened: as §1

[8] = tested on: CP252; assay: as above; settings: P. falciparum in erythrocytes, SYBR Green DNA, 72 h; series mostly up to 28.7 µM
Procedure, shortened: as §1

[9] = tested on: CP260; assay: as above; settings: P. falciparum in erythrocytes, SYBR Green DNA, 72 h; series mostly up to 28.7 µM
Procedure, shortened: as §1

[10] = tested on: CP297; assay: as above; settings: P. falciparum in erythrocytes, SYBR Green DNA, 72 h; series mostly up to 28.7 µM
Procedure, shortened: as §1

[11] = tested on: CP335; assay: as above; settings: P. falciparum in erythrocytes, SYBR Green DNA, 72 h; series mostly up to 28.7 µM
Procedure, shortened: as §1

[12] = tested on: DIV14; assay: as above; settings: P. falciparum in erythrocytes, SYBR Green DNA, 72 h; series mostly up to 28.7 µM
Procedure, shortened: as §1

[13] = tested on: GB4; assay: as above; settings: P. falciparum in erythrocytes, SYBR Green DNA, 72 h; series mostly up to 28.7 µM
Procedure, shortened: as §1

[14] = tested on: HB3; assay: as above; settings: P. falciparum in erythrocytes, SYBR Green DNA, 72 h; series mostly up to 28.7 µM
Procedure, shortened: as §1

[15] = tested on: PAD; assay: as above; settings: P. falciparum in erythrocytes, SYBR Green DNA, 72 h; series mostly up to 28.7 µM
Procedure, shortened: as §1

[16] = tested on: PC26; assay: as above; settings: P. falciparum in erythrocytes, SYBR Green DNA, 72 h; series mostly up to 28.7 µM
Procedure, shortened: as §1

[17] = tested on: SC27B; assay: as above; settings: P. falciparum in erythrocytes, SYBR Green DNA, 72 h; series mostly up to 28.7 µM
Procedure, shortened: as §1

[18] = tested on: TAB113; assay: as above; settings: P. falciparum in erythrocytes, SYBR Green DNA, 72 h; series mostly up to 28.7 µM
Procedure, shortened: as §1

[19] = tested on: 7G8; assay: as above; settings: P. falciparum in erythrocytes, SYBR Green DNA, 72 h; series mostly up to 28.7 µM
Procedure, shortened: as §1

[20] = tested on: ICS; assay: as above; settings: P. falciparum in erythrocytes, SYBR Green DNA, 72 h; series mostly up to 28.7 µM
Procedure, shortened: as §1

Row | Compound | Potency [1] | Potency [2] | Potency [3] | Potency [4] | Potency [5] | Potency [6] | Potency [7] | Potency [8] | Potency [9] | Potency [10] | Potency [11] | Potency [12] | Potency [13] | Potency [14] | Potency [15] | Potency [16] | Potency [17] | Potency [18] | Potency [19] | Potency [20]
1 | CC(=O)O[C@]1(C(C)=O)CCC2C3CCC4=CC(=O)CCC4(C)C3(F)C(O)CC21C (some centres undefined) | inactive | inactive | inactive | inactive | inactive | inactive | inactive | inactive | inactive | inactive | inactive | inactive | inactive | inactive | inactive | inactive | inactive | inactive |  | 
2 | Clc1ccc(CS[C@@H](Cn2ccnc2)c2ccc(Cl)cc2Cl)cc1 | inactive | inactive | 2.82 µM (active) | 1.26 µM (active) | 3.16 µM (active) | 1.78 µM (active) |  | 3.98 µM (active) |  | 3.22 µM (active) | 1.28 µM (active) | 5.1 µM (active) | 3.61 µM (active) | 3.98 µM (active) | 3.16 µM (active) |  | 2.82 µM (active) |  | 0.562 µM (active) | 0.891 µM (active)
3 | C[C@]12CC[C@@H]3c4ccc(O)cc4CC[C@H]3[C@@H]1CCC2OC(=O)CCC1CCCC1 (some centres undefined) |  |  |  | inactive | inactive |  | inactive | inactive | inactive | inactive |  | inactive | inactive | inactive |  | inactive | inactive | inactive | 10 µM (active) | 12.6 µM (active)
4 | C#C[C@@]1(O)CC[C@@H]2[C@H]3CCC4=C/C(=N\O)CC[C@H]4[C@@H]3CC[C@]21CC | inactive |  | inactive | inactive | inactive | inactive | inactive | inactive | inactive | inactive | inactive | inactive |  | inactive | inactive | inactive | inactive | inactive |  | 
5 | CC(C)CCCC(C)C1CC(=O)C2=C3CCC4CC(O)CCC4(C)C3CCC21C (centres undefined) | inactive |  |  | inactive | inactive |  | inactive | inactive |  | inactive |  | inactive | inactive |  | inactive | inactive | inactive |  |  | 
6 | C[C@@H]1CC2C3CCC4=CC(=O)C=C[C@]4(C)[C@@]3(F)[C@@H](O)C[C@]2(C)[C@@]1(O)C(=O)COC(=O)c1cccc(S(=O)(=O)O)c1 (some centres undefined) | inactive | inactive | inactive | inactive | inactive | inactive | inactive | inactive | inactive | inactive | inactive | inactive | inactive | inactive | inactive | inactive | inactive | inactive |  | inactive
7 | C[C@]12C=CC(=O)N[C@@H]1CC[C@@H]1C2CC[C@]2(C)C(C(=O)Nc3cc(C(F)(F)F)ccc3C(F)(F)F)CC[C@@H]12 (some centres undefined) |  |  | 5.62 µM (active) | inactive | inactive | 5.01 µM (active) | inactive | inactive | 5.01 µM (active) |  | 3.79 µM (active) |  |  |  | inactive | inactive | inactive | inactive | 2 µM (active) | 3.16 µM (active)
8 | CC(=O)CC(c1ccccc1)C1C(=O)Oc2ccccc2C1=O (centres undefined) | inactive | inactive | inactive | inactive | inactive | inactive | inactive | inactive | inactive | inactive | inactive | inactive | inactive | inactive | inactive | inactive | inactive | inactive | inactive | inactive
9 | CCC1OC(=O)C[C@H](O)C(C)[C@@H](O[C@@H]2OC(C)C(O)C(N(C)C)C2O)C(CCN2CC(C)CC(C)C2)CC(C)C(=O)/C=C/C(C)=C\[C@@H]1COC1OC(C)C(O)C(OC)C1OC (some centres undefined) |  | inactive | inactive |  |  | 5.01 µM (active) |  |  | 11.2 µM (active) |  | 9.53 µM (active) |  | 7.57 µM (active) | inactive |  |  |  |  |  | 10 µM (active)
10 | O=C1Oc2ccccc2C(=O)C1C(CC(O)c1ccc(-c2ccc(Br)cc2)cc1)c1ccccc1 (centres undefined) |  | 36.1 µM (active) | inactive | inactive | inactive | inactive |  | inactive | inactive | inactive |  |  | inactive | inactive |  | inactive | inactive | inactive | 12.6 µM (active) | 
11 | Cc1cnc(NC(=O)C2C(=O)c3ccccc3S(=O)(=O)N2C)s1 (centres undefined) | inactive | inactive | inactive | inactive | inactive | inactive | inactive | inactive | inactive | inactive | inactive | inactive | inactive | inactive | inactive | inactive | inactive | inactive |  | inactive
12 | CC1OC(OC2C(O)CC(OC3C(O)CC(OC4CCC5(C)C(CCC6C5CCC5(C)C(C7=CC(=O)OC7)CCC65O)C4)OC3C)OC2C)CC(O)C1O (centres undefined) | inactive |  |  | inactive | inactive |  | inactive | inactive | inactive | inactive |  |  |  |  | inactive |  | inactive | inactive | 12.6 µM (active) | 
13 | CC1CCC(O)C/C1=C\C=C1/CCCC2(C)C1CCC2C(C)/C=C/C(C)C(C)C (centres undefined) |  | inactive |  | inactive | inactive | inactive |  | inactive | inactive |  |  |  |  | inactive |  |  | inactive | inactive |  | 11.2 µM (active)
14 | C[N+]12CCCC[C@@H]1CCC(=C(c1cccs1)c1cccs1)C2 (some centres undefined) | inactive |  | 12.6 µM (active) | 10 µM (active) | 7.94 µM (active) |  | 10 µM (active) |  | 11.2 µM (active) |  | 12 µM (active) | 6.75 µM (active) | 7.57 µM (active) |  | 11.2 µM (active) | 15.1 µM (active) |  | 11.2 µM (active) | 7.94 µM (active) | 
15 | CC1=C(C/C=C(\C)CCCC(C)CCCC(C)CCCC(C)C)C(=O)c2ccccc2C1=O (centres undefined) | inactive |  | 8.91 µM (active) |  | inactive |  | inactive | inactive |  | inactive | 12 µM (active) |  |  | 11.2 µM (active) | 7.94 µM (active) | inactive |  | 8.91 µM (active) | 8.91 µM (active) | 3.98 µM (active)
16 | COc1cc(/C=C2\CCC/C(=C\c3ccc(O)c(OC)c3)C2=O)ccc1O | inactive |  | 11.2 µM (active) | 8.91 µM (active) | 11.2 µM (active) | 14.1 µM (active) | 8.91 µM (active) |  | 12.6 µM (active) | 13.5 µM (active) | 12 µM (active) | 6.75 µM (active) | 12 µM (active) | 12.6 µM (active) | 7.08 µM (active) | 10.7 µM (active) | 11.2 µM (active) | 8.91 µM (active) | 2 µM (active) | 3.16 µM (active)
